Source: the supplement of paper PMC10849652
Of roughly 7,900 targets only a part is listed; those with a hit were picked by preference. About 0.6% of all pairs of compound and target were hits.

Columns and labels:
Assay in all cases: log2 fold change, soluble protein after heating vs DMSO (PISA); higher = thermal stabilisation; K562 cells, 10 uM, 30 min; active = over 0.2 and 3.5 SD of the protein, either way, in both replicates (recomputed)
[1] = compound: Cc1ccc(NC(=O)c2ccc(CN3CC[C@H](N(C)C)C3)c(C(F)(F)F)c2)cc1Nc1nccc(-c2cncnc2)n1 [bafetinib]
How it was run: (§1)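 Values are thermal stability changes relative to control samples and are taken from duplicates. They are stated as log2 fold changes. Before quantification by TMTpro 16plex LC-MS/MS with equalised channel sums, K562 cells at 2×10^6 cells/mL were treated with 10 μM compound for 30 min, heated in aliquots for 3 min across 48°C-58°C, pooled, extracted in PBS with 0.5% NP-40 at 4°C, and centrifuged at 21,000xg for 90 min to give the soluble supernatant.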

[2] = compound: Cc1cccc(CC(=O)N2CCc3c2ccc(-c2cn(C)c4ncnc(N)c24)c3F)n1
How it was run: as §1

[3] = compound: Cc1cn(-c2cc(NC(=O)c3ccc(C)c(Nc4nccc(-c5cccnc5)n4)c3)cc(C(F)(F)F)c2)cn1 [nilotinib]
How it was run: as §1

[4] = compound: Cc1nc(Nc2n[nH]c3c2CN(C(=O)N[C@H](CN(C)C)c2ccccc2)C3(C)C)c2sccc2n1
How it was run: as §1

[5] = compound: Cc1nc(Nc2ncc(C(=O)Nc3c(C)cccc3Cl)s2)cc(N2CCN(CCO)CC2)n1 [dasatinib]
How it was run: as §1

[6] = compound: Cc1ncc(-c2ccnc(Nc3ccc(S(C)(=O)=O)cc3)n2)n1C(C)C
How it was run: as §1

[7] = compound: Cn1cc(-c2ccc3c(c2)CCN3C(=O)Cc2cccc(C(F)(F)F)c2)c2c(N)ncnc21
How it was run: as §1

[8] = compound: Cn1cc(-c2ccc3nnc(C(F)(F)c4ccc5ncccc5c4)n3n2)cn1
How it was run: as §1

[9] = compound: Cn1cncc1[C@@](N)(c1ccc(Cl)cc1)c1ccc2c(c1)c(-c1cccc(Cl)c1)cc(=O)n2C [tipifarnib]
How it was run: as §1

[10] = compound: FC(F)(F)c1ccc(/C=C/c2nc(COc3ccc(CCCCn4ccnn4)cc3)co2)cc1 [mubritinib]
How it was run: as §1

Measured: log2 fold change

PSMC3 (UniProt P17980)
UniProt P17980, sequence (P17980 whole entry, looked up): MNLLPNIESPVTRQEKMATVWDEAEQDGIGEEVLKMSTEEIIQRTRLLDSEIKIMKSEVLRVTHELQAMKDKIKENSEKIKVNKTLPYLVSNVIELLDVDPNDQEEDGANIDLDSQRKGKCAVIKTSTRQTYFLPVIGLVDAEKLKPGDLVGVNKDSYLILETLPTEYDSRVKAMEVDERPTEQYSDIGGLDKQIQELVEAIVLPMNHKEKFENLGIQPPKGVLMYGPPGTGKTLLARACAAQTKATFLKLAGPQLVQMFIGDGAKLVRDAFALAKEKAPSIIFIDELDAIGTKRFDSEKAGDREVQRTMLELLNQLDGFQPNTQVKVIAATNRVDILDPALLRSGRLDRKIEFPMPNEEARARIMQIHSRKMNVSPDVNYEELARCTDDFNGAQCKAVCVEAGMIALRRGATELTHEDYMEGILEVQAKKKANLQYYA
inactive: [1] 0.072 | [2] -0.033 | [3] -0.004 | [4] 0.059 | [5] 0.016 | [6] -0.017 | [7] -0.1 | [8] -0.005 | [9] 0.124 | [10] -0.016

PSMD1 (UniProt Q99460)
UniProt Q99460, sequence (Q99460 whole entry, looked up): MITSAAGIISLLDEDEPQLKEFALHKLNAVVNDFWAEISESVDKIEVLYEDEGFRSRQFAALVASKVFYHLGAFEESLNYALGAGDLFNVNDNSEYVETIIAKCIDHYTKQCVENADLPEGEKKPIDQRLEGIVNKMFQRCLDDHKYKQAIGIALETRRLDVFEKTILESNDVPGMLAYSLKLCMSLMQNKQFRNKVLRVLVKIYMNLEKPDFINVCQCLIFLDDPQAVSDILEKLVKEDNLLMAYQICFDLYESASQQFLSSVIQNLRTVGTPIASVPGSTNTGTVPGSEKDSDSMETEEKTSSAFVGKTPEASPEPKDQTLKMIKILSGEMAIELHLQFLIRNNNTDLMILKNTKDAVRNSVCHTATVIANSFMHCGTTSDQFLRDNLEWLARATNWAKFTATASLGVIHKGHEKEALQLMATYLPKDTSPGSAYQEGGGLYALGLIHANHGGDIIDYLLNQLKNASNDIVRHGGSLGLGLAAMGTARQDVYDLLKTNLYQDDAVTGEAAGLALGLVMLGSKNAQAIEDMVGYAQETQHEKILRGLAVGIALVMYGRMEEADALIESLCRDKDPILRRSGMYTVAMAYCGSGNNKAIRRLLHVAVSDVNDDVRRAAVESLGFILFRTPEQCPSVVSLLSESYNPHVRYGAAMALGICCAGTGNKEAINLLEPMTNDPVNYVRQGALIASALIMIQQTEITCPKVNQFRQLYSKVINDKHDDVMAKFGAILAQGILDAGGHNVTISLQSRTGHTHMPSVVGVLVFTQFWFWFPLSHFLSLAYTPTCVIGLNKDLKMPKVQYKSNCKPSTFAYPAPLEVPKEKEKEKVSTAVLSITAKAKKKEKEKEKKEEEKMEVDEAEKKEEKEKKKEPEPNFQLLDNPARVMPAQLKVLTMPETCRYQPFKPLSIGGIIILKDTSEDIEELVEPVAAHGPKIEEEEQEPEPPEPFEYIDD
inactive: [1] 0.16 | [2] 0.037 | [3] 0.006 | [4] 0.041 | [5] 0.065 | [6] -0.017 | [7] -0.102 | [8] 0.019 | [9] 0.068 | [10] -0.019

PRKCG (UniProt P05129)
inactive: [1] -0.012 | [2] 0.067 | [3] 0.019 | [4] -0.385 | [5] 0.022 | [6] 0.018 | [7] 0.015 | [8] -0.132 | [9] -0.095 | [10] 0.047

PRKCA (UniProt P17252)
inactive: [1] -0.043 | [2] -0.066 | [3] -0.011 | [4] -0.173 | [5] -0.233 | [6] -0.005 | [7] 0.082 | [8] -0.022 | [9] -0.026 | [10] 0.054

PLA2G15 (UniProt Q8NCC3)
UniProt Q8NCC3, sequence (Q8NCC3 whole entry, looked up): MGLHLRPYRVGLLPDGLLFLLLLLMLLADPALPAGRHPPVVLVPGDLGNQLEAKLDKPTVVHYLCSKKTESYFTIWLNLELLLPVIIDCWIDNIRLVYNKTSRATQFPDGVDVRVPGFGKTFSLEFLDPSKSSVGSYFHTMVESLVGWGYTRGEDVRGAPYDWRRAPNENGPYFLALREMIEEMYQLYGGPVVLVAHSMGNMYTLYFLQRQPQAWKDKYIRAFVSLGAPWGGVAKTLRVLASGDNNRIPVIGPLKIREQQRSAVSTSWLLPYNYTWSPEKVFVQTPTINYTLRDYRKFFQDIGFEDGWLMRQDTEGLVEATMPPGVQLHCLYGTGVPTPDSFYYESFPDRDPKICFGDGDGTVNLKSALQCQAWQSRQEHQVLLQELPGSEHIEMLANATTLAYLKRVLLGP
inactive: [1] -0.175 | [2] 0.05 | [3] -0.001 | [4] -0.025 | [5] -0.036 | [6] -0.028 | [7] 0.002 | [8] 0.09 | [9] 0.084 | [10] -0.05

PLCB3 (UniProt Q01970)
inactive: [1] -0.059 | [2] -0.084 | [3] -0.104 | [4] 0.033 | [5] -0.092 | [6] -0.006 | [7] -0.006 | [8] 0.061 | [9] -0.039 | [10] 0.003

PPP1CA (UniProt P62136)
UniProt P62136, sequence (P62136 whole entry, looked up): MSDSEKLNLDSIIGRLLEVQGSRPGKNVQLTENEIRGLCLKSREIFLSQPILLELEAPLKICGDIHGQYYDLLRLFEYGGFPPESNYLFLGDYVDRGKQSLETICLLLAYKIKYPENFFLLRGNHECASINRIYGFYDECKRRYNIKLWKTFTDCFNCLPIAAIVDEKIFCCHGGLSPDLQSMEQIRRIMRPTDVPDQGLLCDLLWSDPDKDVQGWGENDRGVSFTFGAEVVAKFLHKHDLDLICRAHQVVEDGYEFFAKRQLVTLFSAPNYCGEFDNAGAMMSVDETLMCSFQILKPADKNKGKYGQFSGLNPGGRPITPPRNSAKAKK
inactive: [1] -0.053 | [2] -0.001 | [3] -0.002 | [4] -0.006 | [5] 0.008 | [6] -0.011 | [7] 0.018 | [8] 0.065 | [9] 0.023 | [10] 0.065

PDS5B (UniProt Q9NTI5)
inactive: [1] 0.041 | [2] -0.139 | [3] -0.314 | [4] 0.04 | [5] -0.244 | [6] -0.031 | [7] 0.038 | [8] 0.147 | [9] 0.054 | [10] 0.127

PPP1R35 (UniProt Q8TAP8)
inactive: [1] -0.039 | [2] 0.058 | [3] 0.008 | [4] -0.031 | [5] -0.04 | [6] -0.095 | [7] -0.024 | [8] -0.042 | [9] -0.022 | [10] 0.065

PGGT1B (UniProt P53609)
inactive: [1] -0.069 | [2] -0.024 | [3] -0.007 | [4] -0.059 | [5] 0.075 | [6] 0.009 | [7] -0.027 | [8] 0.004 | [9] 0.134 | [10] 0.062

PLBD1 (UniProt Q6P4A8)
UniProt Q6P4A8, sequence (Q6P4A8 whole entry, looked up): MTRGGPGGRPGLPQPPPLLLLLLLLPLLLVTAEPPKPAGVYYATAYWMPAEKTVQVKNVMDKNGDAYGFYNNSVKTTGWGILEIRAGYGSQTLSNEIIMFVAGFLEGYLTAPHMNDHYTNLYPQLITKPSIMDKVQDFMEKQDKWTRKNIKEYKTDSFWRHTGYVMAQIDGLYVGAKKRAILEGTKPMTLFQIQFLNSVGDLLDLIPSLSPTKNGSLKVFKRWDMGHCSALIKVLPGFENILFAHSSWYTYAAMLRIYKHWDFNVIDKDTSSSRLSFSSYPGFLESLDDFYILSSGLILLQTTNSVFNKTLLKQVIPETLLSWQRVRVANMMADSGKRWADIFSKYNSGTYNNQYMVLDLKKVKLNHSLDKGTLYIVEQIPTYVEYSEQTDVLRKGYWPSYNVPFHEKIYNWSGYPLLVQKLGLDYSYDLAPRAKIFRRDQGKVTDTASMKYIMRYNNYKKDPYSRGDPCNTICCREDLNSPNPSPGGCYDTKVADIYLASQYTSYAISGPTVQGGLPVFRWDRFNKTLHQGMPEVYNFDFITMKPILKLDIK
inactive: [1] -0.143 | [2] 0 | [3] 0.021 | [4] -0.029 | [5] -0.063 | [6] -0.035 | [7] 0.041 | [8] 0.081 | [9] 0.038 | [10] 0.052

PTMA (UniProt P06454)
UniProt P06454, sequence (P06454 whole entry, looked up): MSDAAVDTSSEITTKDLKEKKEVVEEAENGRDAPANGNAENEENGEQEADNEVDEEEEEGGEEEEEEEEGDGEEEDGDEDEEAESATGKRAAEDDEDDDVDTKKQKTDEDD
inactive: [1] -0.076 | [2] -0.047 | [3] 0.023 | [4] 0.001 | [5] -0.01 | [6] -0.031 | [7] 0.177 | [8] -0.147 | [9] -0.02 | [10] 0.109

POLR2A (UniProt P24928)
inactive: [1] -0.019 | [2] -0.014 | [3] -0.039 | [4] 0.24 | [5] -0.066 | [7] 0 | [8] -0.037 | [9] 0.004 | [10] 0.038
active: [6] 0.511

PDE12 (UniProt Q6L8Q7)
UniProt Q6L8Q7, sequence (Q6L8Q7 whole entry, looked up): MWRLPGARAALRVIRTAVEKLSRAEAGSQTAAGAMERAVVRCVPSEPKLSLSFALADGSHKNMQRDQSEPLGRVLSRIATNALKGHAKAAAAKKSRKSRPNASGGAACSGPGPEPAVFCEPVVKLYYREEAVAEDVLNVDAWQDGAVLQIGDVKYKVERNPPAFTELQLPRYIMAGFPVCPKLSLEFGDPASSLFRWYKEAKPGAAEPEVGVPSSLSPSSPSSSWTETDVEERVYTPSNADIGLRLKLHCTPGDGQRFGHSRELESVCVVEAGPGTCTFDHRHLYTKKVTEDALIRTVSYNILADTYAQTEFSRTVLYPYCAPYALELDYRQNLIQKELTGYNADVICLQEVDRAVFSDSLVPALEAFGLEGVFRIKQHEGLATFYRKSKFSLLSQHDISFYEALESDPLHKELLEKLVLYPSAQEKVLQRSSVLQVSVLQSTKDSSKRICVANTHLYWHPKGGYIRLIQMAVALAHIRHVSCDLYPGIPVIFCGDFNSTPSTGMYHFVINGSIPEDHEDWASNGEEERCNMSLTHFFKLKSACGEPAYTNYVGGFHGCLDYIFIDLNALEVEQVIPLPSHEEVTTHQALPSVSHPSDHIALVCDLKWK
inactive: [1] -0.013 | [2] 0.002 | [3] -0.004 | [4] 0.017 | [5] -0.061 | [6] -0.006 | [7] 0.067 | [8] 0.066 | [9] -0.078 | [10] 0.066

PSMD12 (UniProt O00232)
inactive: [1] 0.119 | [2] 0.033 | [3] 0.026 | [4] 0.044 | [5] 0 | [6] -0.001 | [7] -0.088 | [8] -0.022 | [9] 0.019 | [10] -0.034

PGGHG (UniProt Q32M88)
inactive: [1] -0.036 | [2] -0.001 | [3] 0.012 | [4] 0.023 | [5] 0.009 | [6] -0.078 | [7] -0.152 | [8] 0.058 | [9] -0.077 | [10] 0.047
